Drawing on PubChem BioAssay (NCI), this text covers growth inhibition for ten molecules.

The structures appear in SMILES notation. Compounds without any hit were thinned out: in the full panel of roughly 79,000, 15% have a hit. Values without a mark were called inactive. Calls of active or inactive are those of the source. Rule as the data show it: active = growth inhibition above about 70%; inactive = the rest.

The nature of assay [1]: NCI Yeast Anticancer Drug Screen. Data for the rad50 strain (AID 155).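 Also: 0% = growth of vehicle-only cultures of the same strain.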 As to conditions: S. cerevisiae rad50 strain growth inhibition, stronger effect = higher value. An outline of the steps: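 DNA repair mutant yeast, compound exposure, growth read-out; inhibition is taken relative to vehicle.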
A short description of assay [2]: NCI Yeast Anticancer Drug Screen. Data for the mec2-1 strain (AID 157). As to conditions: S. cerevisiae mec2-1 strain, stronger effect = higher value. An outline of the steps:
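Cells of the genetically defined mec2-1 yeast strain are incubated with test compound. Inhibition of growth is calculated against vehicle-treated controls.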

Assay [3] can be described thus: NCI Yeast Anticancer Drug Screen. Data for the sgs1 mgt1 strain (AID 161).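 Also: 0% = growth of cultures given vehicle only.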 The note with it: S. cerevisiae sgs1 mgt1 strain, stronger effect = higher value. An outline of the steps: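 Genetically altered yeast, compound exposure, growth inhibition relative to vehicle.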
A short description of assay [4]: NCI Yeast Anticancer Drug Screen. Data for the cln2 rad14 strain (AID 165).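 Also: 0% = growth equal to vehicle treated cultures.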 The note with it: S. cerevisiae cln2 rad14 strain, stronger effect = higher value. An outline of the steps: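 The screen exposed genetically defined yeast (cln2 rad14) to test compounds and scored growth inhibition relative to vehicle-treated controls.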
The nature of assay [5]: NCI Yeast Anticancer Drug Screen. Data for the bub3 strain (AID 167). The note with it: S. cerevisiae bub3 mutant strain, stronger effect = higher value. An outline of the steps:
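In this screen, a yeast mutant lacking normal mitotic checkpoint function is challenged with compound. Relative growth versus vehicle gives the inhibition value.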

Assay [6] in a line: NCI Yeast Anticancer Drug Screen. Data for the mlh1 rad18 strain (AID 175). As to conditions: S. cerevisiae mlh1 rad18 strain growth inhibition, stronger effect = higher value. An outline of the steps: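 Compound-treated yeast growth, normalised to vehicle controls. Strain bears defined DNA repair mutations.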
Setting [7] is: at 5.0 µM (retest, dose inferred, filed as 0.5).
Setting [8] is: at 50.0 µM (retest, dose inferred, filed as 5.0).

Consider `C=CC(=O)Nc1ccccc1CC(c1c[nH]c2ccccc12)c1c[nH]c2ccccc12`, for which the growth inhibition in assay [1] (setting [7]) is 34%; in assay [1] (setting [8]), 34%; in assay [1] (at 50.0 µM), 85% (active); in assay [2] (setting [7]), 26%; in assay [2] (setting [8]), 26%; in assay [2] (at 50.0 µM) it was 73.7% (active). Further, the growth inhibition in assay [3] (setting [7]) was 34%; in assay [3] (setting [8]) it was 34%; in assay [3] (at 50.0 µM), 81.5% (active); in assay [4] (setting [7]), 12%; in assay [4] (setting [8]) it was 12%; in assay [4] (at 50.0 µM), 84.3% (active). For the same molecule, the growth inhibition in assay [5] (setting [7]) was 21%; in assay [5] (setting [8]), 21%; in assay [5] (at 50.0 µM), 74.5% (active); in assay [6] (setting [7]), 27%; in assay [6] (setting [8]) it was 27%; in assay [6] (at 50.0 µM) it was 76.9% (active).
Turning to `O=C(CC(=O)c1ccccc1)CC(=O)c1cccc(Cl)c1`, the growth inhibition in assay [1] (setting [7]) is -1%; in assay [1] (setting [8]), 87% (active); in assay [1] (at 50.0 µM), 81.1% (active); in assay [2] (setting [7]) it was 5%; in assay [2] (setting [8]) it was 89% (active); in assay [2] (at 50.0 µM) it was 65%. The growth inhibition in assay [3] (setting [7]) was -1%; in assay [3] (setting [8]), 87% (active); in assay [3] (at 50.0 µM), 76.2% (active); in assay [4] (setting [7]), -9%; in assay [4] (setting [8]), 77% (active); in assay [4] (at 50.0 µM), 18.4%. The growth inhibition in assay [5] (setting [7]) is 8%; in assay [5] (setting [8]), 94% (active); in assay [5] (at 50.0 µM), 78.5% (active); in assay [6] (setting [7]), 4%; in assay [6] (setting [8]), 93% (active); in assay [6] (at 50.0 µM), 85.2% (active).
Turning to `O=C(Nc1ccc(C(F)(F)F)cc1[N+](=O)[O-])C(=O)C(C(=O)c1ccc2ccccc2c1)C1OC(=O)c2ccccc21` (stereo not given), the growth inhibition in assay [1] (setting [7]) was 26%; in assay [1] (setting [8]), 26%; in assay [1] (at 50.0 µM) it was 2.05%; in assay [2] (setting [7]), 10%; in assay [2] (setting [8]), 10%; in assay [2] (at 50.0 µM), 4.85%. The growth inhibition in assay [3] (setting [7]) is 8%; in assay [3] (setting [8]), 8%; in assay [3] (at 50.0 µM) it was 13.9%; in assay [4] (setting [7]), 15%; in assay [4] (setting [8]) it was 15%; in assay [4] (at 50.0 µM), -28.6%. Besides, the growth inhibition in assay [5] (setting [7]) was 9%; in assay [5] (setting [8]), 9%; in assay [5] (at 50.0 µM), 22.7%; in assay [6] (setting [7]), 10%; in assay [6] (setting [8]), 10%; in assay [6] (at 50.0 µM), 10.2%.
For `CCOc1ccc2nc3cc(Cl)ccc3[n+](C)c2c1`, the growth inhibition in assay [1] (setting [7]) was 20%; in assay [1] (setting [8]) it was 79% (active); in assay [1] (at 50.0 µM), 85.2% (active); in assay [2] (setting [7]), 14%; in assay [2] (setting [8]) it was 87% (active); in assay [2] (at 50.0 µM), 87.3% (active). Moreover, the growth inhibition was 15% in assay [3] (setting [7]); 87% (active) in assay [3] (setting [8]); 82.8% (active) in assay [3] (at 50.0 µM); 10% in assay [4] (setting [7]); 74% (active) in assay [4] (setting [8]); 72.7% (active) in assay [4] (at 50.0 µM). For the same molecule, the growth inhibition in assay [5] (setting [7]) was 32%; in assay [5] (setting [8]) it was 88% (active); in assay [5] (at 50.0 µM) it was 83.9% (active); in assay [6] (setting [7]), 15%; in assay [6] (setting [8]), 81% (active); in assay [6] (at 50.0 µM), 86.7% (active).
As to `O=[N+]([O-])c1ccc(-c2nc(/C=N/N3CCCCC3)cs2)o1`, the growth inhibition is 12% in assay [1] (setting [7]); 57% in assay [1] (setting [8]); 69.7% in assay [1] (at 50.0 µM); 1% in assay [2] (setting [7]); 26% in assay [2] (setting [8]); 43.5% in assay [2] (at 50.0 µM). Moreover, the growth inhibition in assay [3] (setting [7]) was 17%; in assay [3] (setting [8]) it was 76% (active); in assay [3] (at 50.0 µM) it was 84.5% (active); in assay [4] (setting [7]), -7%; in assay [4] (setting [8]) it was 32%; in assay [4] (at 50.0 µM), 42.4%. In addition, the growth inhibition in assay [5] (setting [7]) was -1%; in assay [5] (setting [8]) it was 3%; in assay [5] (at 50.0 µM), 15.2%; in assay [6] (setting [7]), 16%; in assay [6] (setting [8]), 64%; in assay [6] (at 50.0 µM), 66.5%.
For `CCCCCCCCCCCCCCCCCCNC(=S)/N=C/c1c(O)cc(C)oc1=O`, the growth inhibition in assay [1] (setting [7]) was 1%; in assay [1] (setting [8]), 15%; in assay [1] (at 50.0 µM) it was 16.1%; in assay [2] (setting [7]), 8%; in assay [2] (setting [8]), 38%; in assay [2] (at 50.0 µM), -13.7%. Moreover, the growth inhibition in assay [3] (setting [7]) is -15%; in assay [3] (setting [8]), 8%; in assay [3] (at 50.0 µM), 57%; in assay [4] (setting [7]), 7%; in assay [4] (setting [8]), -13%; in assay [4] (at 50.0 µM), -30.1%. The growth inhibition in assay [5] (setting [7]) was -2%; in assay [5] (setting [8]), -8%; in assay [5] (at 50.0 µM), 18.9%; in assay [6] (setting [7]), 10%; in assay [6] (setting [8]), 29%; in assay [6] (at 50.0 µM) it was 15.9%.
On to `O=C1CSC(=S)N1Cc1ccccc1Cl`, for which the growth inhibition was 15% in assay [1] (setting [7]); 93% (active) in assay [1] (setting [8]); 98.9% (active) in assay [1] (at 50.0 µM); 6% in assay [2] (setting [7]); 97% (active) in assay [2] (setting [8]); 96.2% (active) in assay [2] (at 50.0 µM). Besides, the growth inhibition in assay [3] (setting [7]) was 11%; in assay [3] (setting [8]) it was 98% (active); in assay [3] (at 50.0 µM), 97.9% (active); in assay [4] (setting [7]) it was 2%; in assay [4] (setting [8]) it was 81% (active); in assay [4] (at 50.0 µM), 97.3% (active). The growth inhibition in assay [5] (setting [7]) was -1%; in assay [5] (setting [8]) it was 94% (active); in assay [5] (at 50.0 µM), 95.2% (active); in assay [6] (setting [7]), 11%; in assay [6] (setting [8]) it was 98% (active); in assay [6] (at 50.0 µM) it was 99% (active).
On to `Nc1ccc(C(=O)N/C(=C\C=C\c2ccco2)c2nc3c4c(ccc3[nH]2)C(=O)c2ccccc2C4=O)cc1`, for which the growth inhibition in assay [1] (setting [7]) is 23%; in assay [1] (setting [8]) it was 75% (active); in assay [1] (at 50.0 µM), 90.8% (active); in assay [2] (setting [7]), 1%; in assay [2] (setting [8]) it was 28%; in assay [2] (at 50.0 µM) it was 62.1%. Further, the growth inhibition in assay [3] (setting [7]) was 3%; in assay [3] (setting [8]), 35%; in assay [3] (at 50.0 µM), 74.8% (active); in assay [4] (setting [7]), 0%; in assay [4] (setting [8]), 9%; in assay [4] (at 50.0 µM) it was 44.7%. Besides, the growth inhibition is 2% in assay [5] (setting [7]); 22% in assay [5] (setting [8]); 31.9% in assay [5] (at 50.0 µM); 10% in assay [6] (setting [7]); 12% in assay [6] (setting [8]); 90.5% (active) in assay [6] (at 50.0 µM).
With `O=S(=O)(CC(Br)CCl)c1ccccc1` (stereo not given), the growth inhibition is 2% in assay [1] (setting [7]); 72% (active) in assay [1] (setting [8]); 15.1% in assay [1] (at 50.0 µM); 2% in assay [2] (setting [7]); 55% in assay [2] (setting [8]); 31.3% in assay [2] (at 50.0 µM). Also, the growth inhibition in assay [3] (setting [7]) is -1%; in assay [3] (setting [8]), 46%; in assay [3] (at 50.0 µM) it was 40.5%; in assay [4] (setting [7]), 4%; in assay [4] (setting [8]) it was 17%; in assay [4] (at 50.0 µM) it was -62.6%. The growth inhibition is 5% in assay [5] (setting [7]); 38% in assay [5] (setting [8]); 54.8% in assay [5] (at 50.0 µM); 13% in assay [6] (setting [7]); 76% (active) in assay [6] (setting [8]); 57% in assay [6] (at 50.0 µM).
For `Cc1ccccc1C[n+]1ccccc1Br`, the growth inhibition in assay [1] (setting [7]) was 11%; in assay [1] (setting [8]), 87% (active); in assay [1] (at 50.0 µM) it was 94.3% (active); in assay [2] (setting [7]), 9%; in assay [2] (setting [8]), 79% (active); in assay [2] (at 50.0 µM) it was 60.6%. In addition, the growth inhibition was 12% in assay [3] (setting [7]); 78% (active) in assay [3] (setting [8]); 64.6% in assay [3] (at 50.0 µM); -4% in assay [4] (setting [7]); 74% (active) in assay [4] (setting [8]); 32% in assay [4] (at 50.0 µM). Besides, the growth inhibition in assay [5] (setting [7]) is -12%; in assay [5] (setting [8]), 77% (active); in assay [5] (at 50.0 µM) it was 59.6%; in assay [6] (setting [7]), 15%; in assay [6] (setting [8]), 90% (active); in assay [6] (at 50.0 µM), 54.4%.
